Measurements: PubChem BioAssay AID1863 (Southern Research Specialized Biocontainment Screening …, 2009)
Screen size: about 300,000 compounds; about 480 (0.16%) were called active.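 Rule for the calls: active = inhibition over 29.93%, a cutoff 3 SD above the screen mean, later confirmed by dose response; inconclusive = inhibition over 29.93% but no dose response follow-up; inactive = inhibition at most 29.93% or unconfirmed.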 Only a sample is shown. Results with a measured potency or affinity are listed apart.

Assay: inhibitors of PhoP regulon expression, primary screen, Salmonella Typhimurium, GFP reporter (AID 1863);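 note: 0% = low Mg2+ inducing control and 100% = high Mg2+ repressing control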
Conditions: S. Typhimurium PhoP-regulated promoter GFP reporter, 4 h; at 50 µM; hits give high values

inhibition, inactive:
Cc1cccc(CCNC(=O)CN(C)S(=O)(=O)c2ccc3c(c2)c(=O)n(C)c(=O)n3C)c1 10.3%
Cc1ccc(N2C(=O)N(Cc3ccccc3C)c3ccccc3S2(=O)=O)cc1 3.76%
O=C(N/N=C/c1ccc(O)c2ncccc12)c1cccc(Br)c1 -1.53%
Cc1ccc(N=Nc2ccc(O)c3ncccc23)cc1 0.67%
Oc1ccc(F)c2cccnc12 -2.12%
Cc1ccccc1N=Nc1ccc(O)c2ncccc12 -2.25%
CN(c1ccc(C(=O)Nc2ccccc2C(=O)N2CCCC2)cc1)S(C)(=O)=O 1.89%
CCn1c(C(=O)O)c(CC(=O)Nc2ccccc2OC)c2ccccc21 -3.77%
CCC/C=C1/CCCOC(C(=O)NCc2ccccn2)(C(F)(F)F)C1 (stereo unspecified) 4.57%
COC(=O)c1ccccc1NC(=O)Nc1ncccc1C 8.31%
C=CCn1c(-c2sc3nc(C)cc(C)c3c2N)n[nH]c1=S 1.92%
CN(Cc1ccccc1)S(=O)(=O)c1ccc(Cl)c(C(=O)NCCc2ccccn2)c1 -2.89%
Cc1ccc(S(=O)(=O)NC(=O)NCc2ccc(F)cc2)cc1 -2.51%
COc1ccc(-c2nnc(SCC(=O)NC(=O)NCc3ccccc3)o2)cc1 2.48%
CCCc1cc(=O)oc2cc(C)cc(OCC(=O)NCCCN3CCCC3=O)c12 -4.85%
Cn1nnnc1SCc1nc2ccccc2s1 -6.44%
COc1c(C(=O)Nc2ccc(CN3CCOCC3)cc2)cc2ccccc2c1Br 2.69%
C=CC1=C(C(=O)O)N2C(=O)C(NC(=O)Cc3ccccc3)C2SC1 (stereo unspecified) -2.7%
C[C@H]1[C@H](NC(=O)C(=NOC(C)(C)C(=O)O)c2csc(N)n2)C(=O)N1S(=O)(=O)O -6.02%
CC1=C(C(=O)O)N2C(=O)C(NC(=O)c3ccn(C)n3)C2SC1 (stereo unspecified) 5.21%
CN(C)CCn1nnnc1SCC1=C(C(=O)O)N2C(=O)[C@@H](NC(=O)Cc3csc(N)n3)[C@H]2SC1 2.16%
COC(c1ccccc1)(c1ccccc1)C(Oc1nccc(C)n1)C(=O)O (stereo unspecified) -3.3%
COc1cccc(C(=O)Nc2cnc(NC(=O)c3ccco3)cc2C)c1 12.2%
C=CCN=C(NC#N)SCC(=O)c1cccc(OC)c1 -4.71%
O=C(NCCCn1ccnc1)/C(=C\c1ccc(Br)cc1)NC(=O)c1ccccc1F -5.42%
COc1cc(O)c(C(CC(=O)N2CCOCC2)c2cc(OC)c(OC)c(OC)c2)c(OC)c1 (stereo unspecified) -0.44%
